Screening data as filed in PubChem BioAssay.
CHT allo act – allosteric activators of human choline transporter CHT. Q9GZV3. B-score at 10 µM. 310,000 tested, 0.49% active. CHT-expressing cells, membrane potential dye, choline EC20; active compounds read high; LV-AA mutant CHT in HEK293 cells;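 active means initial fluorescence not abnormally high and integrated response B-score, plate-corrected, over 3 SD above library mean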
Target sequence (Q9GZV3 whole entry, looked up): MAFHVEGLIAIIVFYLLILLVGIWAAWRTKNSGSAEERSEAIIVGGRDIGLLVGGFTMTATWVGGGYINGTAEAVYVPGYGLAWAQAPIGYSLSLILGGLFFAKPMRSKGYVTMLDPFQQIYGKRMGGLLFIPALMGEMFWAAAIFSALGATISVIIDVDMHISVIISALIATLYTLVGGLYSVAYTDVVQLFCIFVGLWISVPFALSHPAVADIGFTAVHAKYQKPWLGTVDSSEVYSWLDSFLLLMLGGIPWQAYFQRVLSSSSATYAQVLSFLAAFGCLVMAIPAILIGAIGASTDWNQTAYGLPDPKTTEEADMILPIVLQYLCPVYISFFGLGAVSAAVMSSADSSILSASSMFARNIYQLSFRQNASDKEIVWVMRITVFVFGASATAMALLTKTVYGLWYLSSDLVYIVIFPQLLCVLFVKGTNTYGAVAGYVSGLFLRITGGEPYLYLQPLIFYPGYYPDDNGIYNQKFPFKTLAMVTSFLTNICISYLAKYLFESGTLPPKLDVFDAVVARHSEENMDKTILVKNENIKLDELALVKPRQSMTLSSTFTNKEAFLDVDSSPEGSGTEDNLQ
CHT block – human CHT choline transport inhibition. Q9GZV3. CHT-expressing cells, membrane potential dye, choline response; active compounds read low. B-score at 10 µM. 310,000 tested, 0.86% active;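 active means B-score over 3 SD under the library average, and starting fluorescence ratio not unusually high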;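 further: choline stimulus applied at its EC90 after an EC20 pre-addition; B-score computed on integrated fluorescence ratio after choline addition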
EP2 antag – EP2 receptor (human) inhibition; AID 1422; inhibition, % at 25 µM; C6 glioma cells expressing human EP2, cAMP TR-FRET; cells stimulated with saturating PGE2; P43116; 260,000 tested, 0.52% active;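 active means percent inhibition above 40 after rounding to a whole number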;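 further: rat C6 glioma host cells with rolipram phosphodiesterase inhibitor present; the protocol text gives 20 µM as final concentration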
EP2 modulator – modulators of human EP2 prostaglandin E2 receptor. 260,000 tested, 0.83% active. EP2-expressing cells, cAMP HTRF FRET, PGE2 co-stimulation. P43116. induction, % at 25 µM. AID 940;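 active means compounds whose cAMP rise, as percent of the full-agonist control response, exceeds 60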;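 further: rat C6 glioma line stably carrying human EP2 under a CMV promoter; the protocol text gives 20 µM as final concentration; 100% = response of wells given 1 µM PGE2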
CHT activ conf – confirmation of human choline transporter (CHT) activators | activation, % at 10 µM | CHT-expressing cells, membrane potential dye fluorescence (FDSS); % of choline EC20–EC90 response window; HEK293 expressing CHT LV-AA mutant; choline added at its EC20 | 2,500 tested, 91% active | shares compounds with CHT allo act;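 active means primary screen active, with duplicate mean activation above negative control mean plus 3 SD, cut at about 11% in these data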
HEK293 MP dye – CHT activator counter-screen hit in parental HEK293 cells. shares compounds with CHT allo act. membrane potential dye fluorescence (FDSS); measured after EC20 choline addition. ratio readout change at 10 µM, hits read low. 2,500 tested, 62% active. AID 623908;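 active means duplicate-averaged ratio beyond 3 SD from buffer wells, up or down, though filed actives are nearly all decreases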
An asterisk follows results filed as active; i = inactive; . = not tested or not shown. The list is not random: actives were taken first. Their share in the collection is about 2.1%.

SMILES | CHT allo act | CHT block | EP2 antag | EP2 modulator | CHT activ conf | HEK293 MP dye
COc1ccc(Cn2c(C)ccc2C)cc1 | i | i | 11.2 | 24.5 | . | .
CCCC[N+](CC#CCO)(CC#Cc1ccccc1)CCCC | 10.5* | i | 4.3 | 25.8 | 73.8* | i
Cc1n(Cc2ccccc2)c2cc([N+](=O)[O-])ccc2[n+]1Cc1ccccc1 | 8.34* | i | . | . | 72.0* | -58.2*
CCOCCCn1c(=NC(C)=O)c(C#N)cc2c(=O)n3cccc(C)c3nc21 | i | i | 13.9 | -10.0 | 43.4* | -62.2*
CCSc1nnc(NC(=O)c2nc3nc(C)cc(C)n3n2)s1 | 6.26* | i | 4.9 | 15.4 | 48.3* | -41*
Cc1ccc2cc(CN(Cc3ccccc3)C(=S)NCC3CCCO3)c(=O)[nH]c2c1C (stereo unspecified) | . | . | 6.9 | -39.0 | . | .
O=C(N/N=C/c1ccc(O)cc1)c1cc[n+](Cc2ccccc2)cc1 | i | i | 6.1 | 11.7 | 37.1* | -29.5*
CCCCCCCn1c2c(c(=N)c3c1CCC3)CCCC2 | . | . | 2.9 | -50.9 | . | .
CC1CC(C)CN(C(=O)Cn2nc(-c3cccnc3)oc2=O)C1 (stereo unspecified) | . | . | 4.5 | -27.1 | . | .
O=[N+]([O-])c1ccc(Cl)c(C[n+]2cccc3ccccc32)c1 | i | i | . | . | 54.1* | -46*
Cc1ccn2cc(C(=O)Nc3cccc(F)c3)nc2c1 | . | . | 9.5 | -18.3 | . | .
CCCN1CCN(C(c2cc3cc4c(cc3[nH]c2=O)OCO4)c2nnnn2C2CCCCC2)CC1 (stereo unspecified) | . | . | 18.0 | -6.8 | . | .
Cc1cc(C)nc(SCc2cn3c(C)cccc3n2)n1 | 6.84* | i | 6.5 | -17.3 | 44.3* | -53.2*
CCCC(=O)N1c2ccccc2C(=C2SC(C(=O)OC)=C(C(=O)OC)S2)C(=S)C1(C)C | i | i | 9.1 | 33.6 | 19.6* | i
Cc1nc(C)n(C(C)CNC(=O)Cn2ccc3ccc(F)cc32)n1 (stereo unspecified) | . | . | 4.6 | -11.0 | . | .
CCCCOc1ccccc1C1CC(=O)NC2=C1C(=O)CCC2 (stereo unspecified) | 11.4* | i | . | 15.7 | 73.2* | i
O=C(CN(Cc1ccc(F)cc1)C(=O)c1ccco1)NCc1ccc(F)cc1 | i | i | 14.2 | 1.8 | . | .
CS(=O)(=O)c1ccc2nc(NC(=O)CN3C(=O)C4CC=CCC4C3=O)sc2c1 (stereo unspecified) | i | i | 6.4 | 24.1 | . | .
C[n+]1cn(/N=C/c2ccccc2)c2ccccc21 | 6.59* | i | 10.0 | 5.6 | 55.5* | -55.2*
C=C(C)CSc1nc2sc3c(c2c(=O)n1C1CCCCC1)CCN(C)C3 | 6.79* | i | 12.6 | 15.7 | 38.6* | -47.6*
Cc1ccc(Oc2ccccc2NC(=O)CSCC(=O)Nc2cc(C)on2)cc1 | i | i | . | . | 0.1 | i
CN1CCN(c2nc3c(c(=O)n(C)c(=O)n3C)n2CCSc2nnnn2-c2ccccc2)CC1 | 7.25* | i | 7.6 | 12.9 | 52.4* | -71*
O=C(COc1ccc([N+](=O)[O-])cc1)N(Cc1ccccc1)Cc1ccccc1 | i | i | 5.4 | 23.8 | 24.1* | i
Cc1ccc2c(c1)c(C)cc[n+]2Cc1ccccc1 | 9.82* | i | 5.4 | -3.1 | 41.5* | -71.3*
CCN1CCS/C1=C\C=C\C1=[N+](CC)CCS1 | . | . | 4.2 | -35.8 | . | .
SMILES | CHT allo act | CHT block | EP2 antag | EP2 modulator | CHT activ conf | HEK293 MP dye
CCOC(=O)c1ccc2c(c1)n(CC)c(/C=C/Nc1ccccc1)[n+]2CC | i | i | 12.6 | -12.3 | 31.8* | -82.8*
Nc1c(C(=O)NCc2cccs2)nnn1CC(=O)Nc1cccc(Cl)c1 | i | i | 4.4 | -26.4 | . | .
Cc1nn(CCC(=O)NC2(c3cccc(F)c3)CCCC2)c(C)c1C | . | . | 4.8 | -27.5 | . | .
CCCC(NC(=O)c1n[nH]c2c1CCCCC2)c1ccc2c(c1)OCCO2 (stereo unspecified) | . | . | 3.7 | -16.3 | . | .
N#C/C(=C\c1c(N2CCCCC2)nc2ccccn2c1=O)C(=O)NC1CCS(=O)(=O)C1 (stereo unspecified) | 12.8* | i | 5.6 | -19.9 | 0.4 | -62.3*
COc1cccc(C2c3c(C)nn(-c4ccc([N+](=O)[O-])cc4)c3N=C3C(=O)Nc4ccccc4N32)c1 (stereo unspecified) | i | i | 6.2 | -24.9 | . | .
Cc1ccc2ccc[n+](Cc3ccccc3)c2c1 | 7.86* | i | . | . | 89.6* | -81.4*
N#CC1=C(Nc2ccccc2)SC=C(c2ccc(Cl)c(Cl)c2)N=C1N1CCOCC1 | i | i | . | -4.6 | 40.4* | i
O=c1c2c3c(sc2ncn1Cc1ccccc1)CCCC3 | . | . | 8.7 | 0.2 | . | .
O=C(Nc1ccncc1)Nc1ccccn1 | i | i | 17.1 | 6.3 | 50.5* | -44.9*
CN(C)CCN(Cc1ccncc1)Cc1ccc(Cl)cc1Cl | . | . | 7.4 | -48.6 | . | .
COC(=O)CCCCCN1C(=O)/C(=C/c2ccc(OC)cc2)SC1=S | . | . | 12.7 | -16.5 | . | .
CC(=O)Nc1ccc2c(c1)N(C(C)=O)c1ccccc1CC2 | i | i | 3.8 | -11.5 | . | .
CC[n+]1c(/C=C/Nc2ccccc2)oc2ccccc21 | i | i | 15.2 | -4.9 | 41.4* | -35*
CC(=C\c1ccccc1)/C=C1/SC(=S)N(CCCC(=O)O)C1=O | i | i | . | . | . | .
Cc1cc(N2CCN(S(=O)(=O)c3ccccc3)CC2)c2ccccc2n1 | 10.1* | i | 7.9 | -51.8 | 53.3* | -72.7*
COc1ccc([C@@H]2C[C@H](C(=O)NC(C)(C)C)N(C)S(=O)(=O)N2)cc1OC | . | . | . | -13.4 | . | .
CCCC(CCC)C(=O)Nc1ccc2c(c1)N(C(=O)CN1CCN(C)CC1)c1ccccc1CC2 | 6.7* | i | 10.5 | -81.2 | 29.3* | i
Cc1cc(C)n2nc(C(=O)Nc3nccs3)nc2n1 | i | i | 8.3 | 20.7 | 54.1* | -27.3*
CCC(c1nnnn1C1CCCC1)N(Cc1ccc(C)cc1)Cc1cc2ccc(C)cc2[nH]c1=O (stereo unspecified) | . | . | 6.3 | 27.3 | . | .
Cc1cc(C)nc(NC(N)=NCCc2c[nH]c3ccccc23)n1 | 8.58* | i | 5.7 | 10.6 | 60.0* | -60.8*
CCOc1cc2c(C#N)c(N3CCNCC3)nc(N)c2c(N)n1 | 6.47* | i | 2.2 | -20.0 | 44.8* | -52.6*
COCCCNC(=O)CCC(=O)Nc1ccc2nc(N3CCOCC3)cc(C)c2c1 | 7.97* | i | 3.6 | -14.3 | 37.0* | -52*
c1ccc(-c2nnc(-c3ccccn3)nc2NC2CCCCC2)cc1 | i | i | 13.9 | 15.8 | -4.3 | i
COCCNC(=O)c1c(N)n(/N=C/c2cccs2)c2nc3ccccc3nc12 | i | i | 17.6 | 21.3 | 28.0* | i
Cc1ccc(C2=NOC(=O)/C2=C\c2ccc(C)o2)cc1 | i | i | 8.6 | -29.8 | . | .
Nc1c2c(nc3ccn(-c4ccccc4)c(=O)c13)CCCCC2 | i | i | 2.8 | -18.5 | 48.7* | -50*
Cc1ccc2[nH]c(=O)c(Cc3ccccc3)c(O)c2c1 | i | i | 6.5 | 32.4 | . | .
